Values joined by “and” are separate entries in the source; they are usually repeats but may differ in a detail not shown here. Equal entries are not always repeated. Results filed as inconclusive are left out. Active and inactive are the calls of the source. Calls follow the shape of the dose curve; as a rule, active = well fitted cell-killing curve with a large enough effect; inconclusive = small, poorly fitted or top-dose-only effect, or effect the other way; inactive = no such curve, though single readings can be large or run the other way.
test: Viability qHTS for spleen associated tyrosine kinase inhibitor (SYKi) naive MV4-11 cells (AID 1963823); conditions: MV4-11 AML viability, CellTiter-Glo luminescence, 72 h; series mostly up to 45 µM; viability (% of control): at the top concentration; also: nearly all actives have a fitted effect of over 40% in size
Excerpt: Department of Medicine, Hematology/Oncology
University Hospital Frankfurt, Germany.
Trials have shown promising clinical activity of the selective SYK inhibitor entospletinib in patients with high expressing HOXA9/MEIS1 acute leukemias. As the development of resistance mechanisms is a common problem in the use of targeted drugs, we performed a chemical library screen to identify drug sensitivities in SYK inhibitor resistant AML cells. […] Glucocorticoids are potent immunosuppressants which work in part by inhibiting the transcription of cytokine genes.
Described herein is a viability screen to look for activity in the SYK inhibitor naive cell line against four NCATS compound libraries (MIPE 5.0, NPC, NPACT, and Kinase) totaling 11372 compounds. Active hits were reacquired for confirmation and further secondary assay testing.
SEQUENCE No. (e.g., 1, 2, 3, etc.); […] (e.g., Cells, Incubation, Reagent, etc.); VALUE; DESCRIPTION.
1; Media; 2uL; white, solid-bottom Corning assay plate.
2; Compounds; 23nL; Echo acoustic dispenser.
3; Cell; 5uL; 500 cells per well.
4: Incubation; 72hr; 37 C, 5% CO2, 95% humidity.
5; Reagent; 3uL; CellTiter-Glo reagent (Promega).
6; Incubation; 10min; room temperature.
7; Detection; Luminescence; ViewLux plate reader (PerkinElmer).
NOTES (numbers refer to Sequence numbers above
1. Quantitative high-throughput screening (qHTS) of small molecule compounds was conducted on naive SYKi MV4-11 cell line.
2. Twenty-three nanoliter of small molecule compounds were added to each assay plates using the Echo acoustic dispenser (Beckman Coulter).
3. Cells were seeded into the assay plates at a final density of 500 cells in 5uL of media per well using the Multi-drop Combi dispenser.
4. Plates were covered with stainless steel gasketed lids and incubated for 72 hours at standard cell culture conditions.
5. Viability was assessed by adding 3uL of CellTiter-Glo detection reagent (Promega).
6. Plates were covered with gasket lids and incubated for 10 minutes at room temperature.
7. Luminescence was measured on a ViewLux plate reader (PerkinElmer).
Potency is read from the fitted curve at half-maximal effect.

Row | SMILES | viability (% of control) | Potency
1 | COC(=O)C1=COC(O[C@@H]2O[C@H](CO[C@@H]3O[C@H](COC(=O)/C=C\c4ccc(O)cc4)[C@@H](O)[C@H](O)[C@H]3O)[C@@H](O)[C@H](O)[C@H]2O)C2C(CO)=CCC12 (stereo not given in full) | 4.93% [at 17.3 µM] (inactive) | –
2 | Cc1onc(-c2ccccc2)c1C(=O)N[C@@H]1C(=O)N2[C@@H]1SC(C)(C)[C@@H]2C(=O)O | – | inactive
3 | Cc1cc(Nc2cc(N3CCN(C)CC3)nc(Sc3ccc(NC(=O)C4CC4)cc3)n2)n[nH]1 | – | 0.0461 µM (active)
4 | O=C(Nc1ccc(N2CCC(C(=O)N3CCOCC3)CC2)cc1)c1cnc(Oc2ccccc2)nc1 | 76.3% (inactive) | –
5 | COc1cc(N2CCC(O)CC2)ccc1Nc1nc(Nc2ccccc2S(=O)(=O)C(C)C)c2[nH]cnc2n1 | – | 1.3 µM (active)
6 | CCCCCNC(=O)N1CCC(CN(Cc2ccc(Cl)cc2)Cc2ccc([N+](=O)[O-])s2)C1 (stereo not given) | – | 20.9 µM (active)
7 | CC[C@@H](Nc1c(Nc2cccc(C(=O)N(C)C)c2O)c(=O)c1=O)c1ccc(C)o1 | 58.5% (inactive) | –
8 | CC(=O)[C@H]1CC[C@H]2[C@@H]3CC=C4C[C@@H](O)CC[C@]4(C)[C@H]3CC[C@]12C | – | 5.96 µM (active)
9 | NS(=O)(=O)c1cc2c(cc1Cl)NCNS2(=O)=O | – | inactive
10 | CC(=O)O[C@@H]1[C@@H](CO)O[C@@](CO)(O[C@H]2O[C@H](COC(=O)/C=C/c3ccccc3)[C@@H](O)[C@H](O)[C@H]2O)[C@H]1O | 15.5% [at 17.3 µM] (inactive) | –
11 | O=C(O)CC1CCC(c2ccc(-c3ccc4nc(C(=O)NCc5ccc(OC(F)(F)F)cc5)cn4c3)cc2)CC1 (stereo not given) | 63.9% (inactive) | –
12 | C[C@@H]1O[C@@H](O[C@@H]2[C@@H](O)[C@H](O[C@H]3[C@H](O[C@H]4CC[C@@]5(C)C(CC[C@]6(C)C5CC=C5[C@@H]7CC(C)(C)CC[C@]7(C(=O)O[C@@H]7O[C@H](CO)[C@@H](O)[C@H](O)[C@H]7O[C@@H]7O[C@@H](C)[C@H](O[C@@H]8O[C@@H](C)[C@H](O)[C@@H](O)[C@H]8O)[C@@H](O)[C@H]7O)CC[C@]56C)[C@@]4(C)CO)O[C@H](C(=O)O)[C@@H](O)[C@@H]3O)O[C@H](CO)[C@H]2O)[C@H](O)[C@H](O)[C@H]1O (stereo not given in full) | 94% [at 9.25 µM] (inactive) | –
13 | COc1ccc(C(OC2OC(CO)C(O)C(O)C2O)C(C)O)cc1 (stereo not given) | 72.9% (inactive) | –
14 | CCc1cccc(CC)c1NC(=O)N1Cc2[nH]nc(NC(=O)c3ccc(N4CCN(C)CC4)cc3)c2C1 | – | 1.46 µM (active) and 1.66 µM (active)
15 | Cc1nc2cc(-c3cc(F)cc(C#N)c3)ccc2s1 | 72.5% (inactive) | –
16 | COc1cc([C@@H](O[C@@H]2O[C@H](CO)[C@@H](O)[C@H](O)[C@H]2O)[C@@H]2CO[C@H](c3ccc(O)c(OC)c3)[C@H]2CO)ccc1O | 75.3% [at 17.3 µM] (inactive) | –
17 | CN1CCN(Cc2ccc(-c3cnc4[nH]cc(-c5ccc6[nH]ccc6c5)c4c3)cc2)CC1 | – | 0.082 µM (active)
18 | CC1(C)CC2C3=CCC4C5(C)CCC(OC6OC(CO)C(O)C(OC7OC(CO)C(O)C(OC8OC(CO)C(O)C(OC9OC(COC%10OC(CO)C(O)C(O)C%10O)C(O)C(O)C9O)C8O)C7O)C6O)C(C)(C)C5CCC4(C)C3(C)CCC2(C(=O)O)CC1O (stereo not given) | 81.7% [at 9.25 µM] (inactive) | –
19 | O=C(Nc1ccc([N+](=O)[O-])cc1Cl)c1cc(Cl)ccc1O | – | 920 nM (active) and 934 nM (active)
20 | Cc1cc(CNC(=O)c2cc(C(=O)NCc3ccc(F)c(C)c3)ncn2)ccc1F | 78.8% (inactive) | –

Row | SMILES | viability (% of control) | Potency
21 | CCCCCCCC/C=C\CCCCCCCCN | 90.3% (inactive) | –
22 | CC(C)(O)CS(=O)(=O)Nc1ccc2c(c1)CCN(C(=O)COc1cccnc1)C2 | – | 0.0209 µM (active)
23 | Cc1cc(C)c(CNC(=O)c2cc(-c3ccc(N4CCN(C)CC4)nc3)cc3c2c(C)cn3C(C)C)c(=O)[nH]1 | – | 13.2 µM (active) and 18.6 µM (active)
24 | C=C[C@H]1[C@H](O[C@@H]2O[C@H](CO)[C@@H](O)[C@H](O)[C@H]2O)OC=C(C(=O)OC)[C@H]1CC=O | 97.8% (inactive) | –
25 | COc1nc2ccc(Br)cc2cc1[C@@H](c1ccccc1)[C@@](O)(CCN(C)C)c1cccc2ccccc12 | – | 6.51 µM (active)
26 | CN(CCCNC(=O)c1ccc2nc3c(c(Cl)c2c1)CCCC3)Cc1ccccc1 | – | 5.8 µM (active)
27 | O=S(c1cc(Cl)cc(Cl)c1O)c1cc(Cl)cc(Cl)c1O | 59.3% (inactive) | –
28 | CC(=O)Nc1c(I)cc(I)c(C(=O)O)c1I | 63.2% (inactive) | –
29 | CC(CC(C)O[C@@H]1O[C@H](CO)[C@@H](O)[C@H](O)[C@H]1O)OC(=O)/C=C/c1ccc(O)cc1 (stereo not given in full) | 86.9% [at 17.3 µM] (inactive) | –
30 | NC(=O)c1ncn(C2O[C@H](CO)[C@@H](O)[C@H]2O)c1N (stereo not given in full) | 89.1% (inactive) | –
31 | CC(=O)c1ccc2c(c1)[C@H](NC(=O)c1ccc(F)c(Cl)c1)[C@H](O)C(C)(C)O2 | 85.7% (inactive) | –
32 | CC(=O)N[C@H](Cc1ccc2ccccc2c1)C(=O)N[C@H](Cc1ccc(Cl)cc1)C(=O)N[C@H](Cc1cccnc1)C(=O)N[C@@H](CO)C(=O)N[C@@H](Cc1ccc(O)cc1)C(=O)N[C@H](CCCNC(N)=O)C(=O)N[C@@H](CC(C)C)C(=O)N[C@@H](CCCN=C(N)N)C(=O)N1CCC[C@H]1C(=O)N[C@H](C)C(N)=O | 106% [at 17.3 µM] (inactive) | –
33 | C=C[C@H]1[C@H](O[C@@H]2O[C@H](CO)[C@@H](O)[C@H](O)[C@H]2O)OC=C2C(=O)N3Cc4c([nH]c5ccccc5c4=O)[C@@H]3C[C@H]21 | 78% [at 17.3 µM] (inactive) | –
34 | CC12CC(O)C(O)C=C1c1cc(O)cc(O)c1C(=O)O2 (stereo not given) | 60.5% (inactive) | –
35 | O=C(c1c(F)ccc(NS(=O)(=O)N2CC[C@@H](F)C2)c1F)c1c[nH]c2ncc(-c3cnc(C4CC4)nc3)cc12 | – | 6.51 µM (active)
36 | CC(C)(O)C1CC=C(C(=O)OC[C@H]2O[C@@H](OC(=O)C3=CCC(C(C)(C)O)CC3)[C@H](O)[C@@H](O)[C@@H]2O)CC1 (stereo not given in full) | 93.6% [at 17.3 µM] (inactive) | –
37 | CCC1CCCCN1C(=O)n1ncc(C(O)(c2ccccc2)c2ccccc2)n1 (stereo not given) | – | 11.8 µM (active)
38 | O=C(OCC1=C[C@@H](O)[C@@H]2C=CO[C@@H](O[C@@H]3O[C@H](CO)[C@@H](O)[C@H](O)[C@H]3O)[C@H]12)c1ccc(O)cc1 | 67.1% [at 17.3 µM] (inactive) | –
39 | COc1ccc(CCC(C)=O)cc1 | 105% (inactive) | –
40 | CC(C)CN(CC(=O)N(CCCN1CCCC1=O)CC(N)=O)C(=O)CNCCc1ccccc1F | 89.8% (inactive) | –

Reference: PubChem BioAssay (NCATS)
